Measured values as given in PubChem BioAssay (EPA / NIEHS).
The source made the active and inactive calls. The calls were made as follows: active = hit-call score of the fitted dose curve at least 0.9, where 1 is the maximum; inactive = score below 0.9.

Key:
[1] = ATG_GLI_CIS: Attagene CIS-FACTORIAL HepG2 Assay for human Zinc Finger Protein GLI1 (AID 2282945); conditions: HepG2, Attagene cis-factorial reporter mRNA, GLI element; actives raise or lower the signal
Outline: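 HepG2 cells transiently transfected with cis-promoter multiplexed reporter units report endogenous transcription factor activity. After 24 h chemical exposure, reporter mRNA was quantified by RT-PCR, 6-FAM labelling, HpaI digestion and capillary electrophoresis, with bidirectional fitting against DMSO.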

[2] = target: Bile acid receptor (Homo sapiens) (UniProt Q96RI1); assay: ATG_IR1_CIS: Attagene CIS-FACTORIAL HepG2 Assay for human Nuclear Receptor Subfamily 1 Group H Member 4 (NR1H4), IR1 submotif (AID 2282946); conditions: IR1 reporter transcription, actives raise or lower the signal
Chain of Bile acid receptor (Homo sapiens) (Q96RI1 whole entry, looked up): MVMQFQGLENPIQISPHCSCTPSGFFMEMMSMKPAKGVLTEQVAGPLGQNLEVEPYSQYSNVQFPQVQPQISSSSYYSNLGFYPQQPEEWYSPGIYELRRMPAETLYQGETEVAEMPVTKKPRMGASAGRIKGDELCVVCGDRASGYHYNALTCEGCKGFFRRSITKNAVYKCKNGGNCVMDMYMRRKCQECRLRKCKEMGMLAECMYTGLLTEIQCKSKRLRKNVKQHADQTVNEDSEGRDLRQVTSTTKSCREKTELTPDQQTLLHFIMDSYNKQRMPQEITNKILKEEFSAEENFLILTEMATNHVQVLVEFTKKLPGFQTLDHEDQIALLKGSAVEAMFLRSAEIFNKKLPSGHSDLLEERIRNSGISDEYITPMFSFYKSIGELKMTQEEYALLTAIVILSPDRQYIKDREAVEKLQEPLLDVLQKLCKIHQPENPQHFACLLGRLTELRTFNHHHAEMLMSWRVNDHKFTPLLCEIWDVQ
Outline: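 Transient MRTU transfection, HepG2; 24 h dosing; RNA → RT-PCR → 6-FAM primer extension → HpaI digest → capillary electrophoresis fluorescence. Gain/loss of signal fitted relative to DMSO.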

[3] = ATG_GRE_CIS: Attagene CIS-FACTORIAL HepG2 Assay for human Glucocorticoid Response Elements (GRE) (AID 2282947); conditions: HepG2 GRE cis-reporter, Attagene multiplex mRNA; actives raise or lower the signal
Outline: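 HepG2 cells transiently transfected with multiple cis-promoter reporter units measure endogenous TF activity; 24 h compound exposure. Reporter mRNA quantified by RT-PCR, FAM labelling, HpaI digestion and capillary electrophoresis; bidirectional fit vs DMSO baseline.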

[4] = ATG_ISRE_CIS: Attagene CIS-FACTORIAL HepG2 Assay for human Interferon Regulatory Factor 1 (IRF1) binding to an Interferon-Stimulated Response Element (ISRE) (AID 2282948); conditions: HepG2 ISRE cis-reporter (Attagene), mRNA transcription readout; actives raise or lower the signal
Outline: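 Transiently transfected HepG2 cells carrying cis-element reporter units, dosed 24 hours. Reporter mRNA quantified by RT-PCR, fluorescent primer extension, HpaI digestion and capillary electrophoresis. Bidirectional fitting relative to DMSO.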

[5] = ATG_M_32_CIS: Attagene CIS-FACTORIAL HepG2 Assay for M32 Transcription Factor (Internal Marker) (AID 2282949); conditions: HepG2 Attagene cis-factorial M32 reporter, mRNA; actives raise or lower the signal;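 also: background control marker of the multiplexed CIS panel rather than a real target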
Outline: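 Internal background marker read-out: RT-PCR/capillary electrophoresis fluorescence of reporter transcripts from transiently transfected HepG2 cells after 24 h chemical exposure. Activity fitted bidirectionally relative to DMSO negative control.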

[6] = ATG_M_06_CIS: Attagene CIS-FACTORIAL HepG2 Assay for M06 Transcription Factor (Internal Marker) (AID 2282950); conditions: HepG2 Attagene CIS-FACTORIAL M06 internal marker reporter; actives raise or lower the signal
Outline: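 Fluorescence-labelled RT-PCR products from cis-promoter reporter units, cut with HpaI and resolved by capillary electrophoresis, give the signal. Cells are human HepG2, dosed for 24 h. Serves as background control, fitted relative to DMSO.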

[7] = target: Hypoxia-inducible factor 1-alpha (Homo sapiens) (UniProt Q16665); assay: ATG_HIF1a_CIS: Attagene CIS-FACTORIAL HepG2 Assay for human Hypoxia Inducible Factor 1 (HIF1A) (AID 2282951); conditions: HepG2 Attagene cis-factorial HIF1a reporter transcription; actives raise or lower the signal
Chain of Hypoxia-inducible factor 1-alpha (Homo sapiens) (Q16665 whole entry, looked up, the tested form may be a part): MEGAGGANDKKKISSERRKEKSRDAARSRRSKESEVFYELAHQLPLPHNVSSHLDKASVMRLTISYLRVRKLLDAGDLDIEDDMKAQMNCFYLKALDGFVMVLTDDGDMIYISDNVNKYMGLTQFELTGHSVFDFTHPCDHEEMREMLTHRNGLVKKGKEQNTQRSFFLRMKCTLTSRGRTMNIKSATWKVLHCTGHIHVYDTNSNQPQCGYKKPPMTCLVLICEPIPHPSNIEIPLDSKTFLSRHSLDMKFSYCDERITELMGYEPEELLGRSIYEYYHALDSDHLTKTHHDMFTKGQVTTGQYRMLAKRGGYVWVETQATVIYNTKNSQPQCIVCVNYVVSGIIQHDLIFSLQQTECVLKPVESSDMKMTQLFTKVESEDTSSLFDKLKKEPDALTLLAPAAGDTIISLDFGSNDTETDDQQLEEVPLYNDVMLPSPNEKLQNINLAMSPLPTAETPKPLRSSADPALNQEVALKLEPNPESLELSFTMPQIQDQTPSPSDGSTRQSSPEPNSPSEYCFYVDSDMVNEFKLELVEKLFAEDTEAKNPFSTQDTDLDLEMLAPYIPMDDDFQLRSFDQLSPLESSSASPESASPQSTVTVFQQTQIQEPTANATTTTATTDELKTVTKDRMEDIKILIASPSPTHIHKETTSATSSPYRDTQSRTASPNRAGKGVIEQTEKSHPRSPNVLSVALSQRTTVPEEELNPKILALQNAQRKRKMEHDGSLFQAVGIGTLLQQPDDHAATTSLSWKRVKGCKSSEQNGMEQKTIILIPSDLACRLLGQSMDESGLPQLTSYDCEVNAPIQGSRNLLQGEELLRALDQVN
Outline: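 Transient MRTU transfection of human HepG2 liver cells, 24 h compound treatment, then total RNA isolation, oligo(dT) reverse transcription, PCR amplification, fluorescent labelling and capillary electrophoresis of reporter fragments. Gain or loss relative to DMSO.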

[8] = target: Hepatocyte nuclear factor 6 (Homo sapiens) (UniProt Q9UBC0); assay: ATG_HNF6_CIS: Attagene CIS-FACTORIAL HepG2 Assay for human Hepatocyte Nuclear Factor 6 (HNF6) (AID 2282952); conditions: HepG2 Attagene cis-factorial HNF6 reporter transcription; actives raise or lower the signal
Chain of Hepatocyte nuclear factor 6 (Homo sapiens) (Q9UBC0 whole entry, looked up, the tested form may be a part): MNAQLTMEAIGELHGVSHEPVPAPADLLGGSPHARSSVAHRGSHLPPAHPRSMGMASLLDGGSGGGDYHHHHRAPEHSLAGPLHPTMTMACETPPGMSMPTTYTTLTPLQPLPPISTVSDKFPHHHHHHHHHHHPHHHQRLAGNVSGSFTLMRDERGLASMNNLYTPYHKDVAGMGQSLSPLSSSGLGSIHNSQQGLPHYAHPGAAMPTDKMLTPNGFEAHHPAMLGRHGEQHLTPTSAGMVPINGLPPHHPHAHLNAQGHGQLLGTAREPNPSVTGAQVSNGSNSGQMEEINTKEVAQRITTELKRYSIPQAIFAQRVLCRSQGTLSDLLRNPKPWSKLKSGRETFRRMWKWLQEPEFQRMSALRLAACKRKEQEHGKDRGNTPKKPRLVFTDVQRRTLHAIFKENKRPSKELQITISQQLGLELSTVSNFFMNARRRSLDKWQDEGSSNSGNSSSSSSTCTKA
Outline: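 HepG2 cells transiently transfected with cis-element-driven multiplexed reporter units measuring endogenous transcription factor activity. After 24 h exposure, reporter mRNA quantified by RT-PCR, FAM-labelled fragments and capillary electrophoresis; bidirectional fitting versus DMSO.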

[9] = target: Heat shock factor protein 1 (Homo sapiens) (UniProt Q00613); assay: ATG_HSE_CIS: Attagene CIS-FACTORIAL HepG2 Assay for human Heat Shock Transcription Factor 1 (HSE) (AID 2282953); conditions: HepG2 HSE cis-reporter, Attagene RNA transcription; actives raise or lower the signal
Chain of Heat shock factor protein 1 (Homo sapiens) (Q00613 whole entry, looked up): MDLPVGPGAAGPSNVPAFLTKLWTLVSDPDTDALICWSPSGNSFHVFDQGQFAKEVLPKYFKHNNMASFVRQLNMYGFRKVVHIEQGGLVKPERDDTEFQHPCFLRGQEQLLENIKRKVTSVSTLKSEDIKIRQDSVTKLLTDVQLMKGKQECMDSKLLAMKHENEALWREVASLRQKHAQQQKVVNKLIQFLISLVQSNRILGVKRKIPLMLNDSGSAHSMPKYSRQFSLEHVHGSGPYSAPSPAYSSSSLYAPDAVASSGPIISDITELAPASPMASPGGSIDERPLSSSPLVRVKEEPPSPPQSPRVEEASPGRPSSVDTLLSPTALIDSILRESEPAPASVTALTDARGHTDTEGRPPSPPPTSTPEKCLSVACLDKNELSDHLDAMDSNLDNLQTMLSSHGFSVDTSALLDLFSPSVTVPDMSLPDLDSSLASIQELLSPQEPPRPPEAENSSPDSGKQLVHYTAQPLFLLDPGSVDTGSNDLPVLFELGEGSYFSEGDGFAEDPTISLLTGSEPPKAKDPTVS
Outline: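 After a 24 h incubation with test chemical, transfected HepG2 cells were harvested for RNA; reporter transcripts were measured by RT-PCR and capillary electrophoresis. Values reflect gain or loss of signal relative to DMSO.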

[10] = target: Paired box protein Pax-6 (Homo sapiens) (UniProt P26367); assay: ATG_Pax6_CIS: Attagene CIS-FACTORIAL HepG2 Assay for human Paired Box 6 (PAX6) (AID 2282956); conditions: HepG2 CIS-FACTORIAL PAX6 reporter transcription, RNA readout; actives raise or lower the signal
Chain of Paired box protein Pax-6 (Homo sapiens) (P26367 whole entry, looked up): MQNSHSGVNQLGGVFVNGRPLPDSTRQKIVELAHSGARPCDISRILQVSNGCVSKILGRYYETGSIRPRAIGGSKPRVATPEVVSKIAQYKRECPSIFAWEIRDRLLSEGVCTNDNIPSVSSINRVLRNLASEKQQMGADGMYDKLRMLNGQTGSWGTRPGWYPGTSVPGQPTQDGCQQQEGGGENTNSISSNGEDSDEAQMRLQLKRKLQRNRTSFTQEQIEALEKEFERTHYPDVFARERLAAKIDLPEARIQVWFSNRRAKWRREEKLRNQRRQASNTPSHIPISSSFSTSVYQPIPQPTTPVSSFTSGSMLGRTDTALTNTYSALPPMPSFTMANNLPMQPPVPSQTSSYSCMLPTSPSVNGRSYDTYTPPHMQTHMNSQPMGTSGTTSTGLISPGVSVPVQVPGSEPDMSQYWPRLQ
Outline: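 HepG2 cells transiently transfected with cis-promoter-driven multiplexed reporter units sensing endogenous transcription factor activity; 24 h chemical exposure. Reporter mRNA quantified by RT-PCR, 6-FAM labelling, HpaI digestion and capillary electrophoresis; bidirectional fit versus DMSO baseline.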

[11] = ATG_PXRE_CIS: Attagene CIS-FACTORIAL HepG2 Assay for human Pregnane X Receptor Element (PXRE) (AID 2282957); conditions: HepG2 Attagene CIS-FACTORIAL PXRE reporter, mRNA; actives raise or lower the signal
Outline: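 HepG2 cells transiently transfected with cis-element-driven multiplexed reporter units; after 24 h chemical exposure, reporter mRNA measured by RT-PCR, 6-FAM labelling, HpaI digestion and capillary electrophoresis. Bidirectional fitting relative to DMSO.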

[12] = ATG_PPRE_CIS: Attagene CIS-FACTORIAL HepG2 Assay for human Peroxisome Proliferator-activated Response Element (PPRE) (AID 2282958); conditions: HepG2 PPRE cis-element reporter, Attagene transcription factor profiling; actives raise or lower the signal
Outline: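 HepG2, transient MRTU transfection (cis promoter elements, endogenous TFs). 24 h dosing. RNA → oligo(dT) RT → PCR → 6-FAM primer extension → HpaI digest → CE. Bidirectional fit vs DMSO.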

[13] = ATG_RORE_CIS: Attagene CIS-FACTORIAL HepG2 Assay for human RAR-related Orphan Receptor Element (RORE) (AID 2282959); conditions: HepG2 Attagene cis-factorial RORE reporter, mRNA; actives raise or lower the signal
Outline: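 Transient MRTU transfection of human HepG2 liver cells (FuGene 6); 24 h compound exposure; TriZol RNA, oligo(dT) RT, PCR, FAM labeling, HpaI cut, CE fragment analysis. DMSO = negative control/baseline.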

[14] = ATG_Sox_CIS: Attagene CIS-FACTORIAL HepG2 Assay for human SRY-box transcription factor (SOX) (AID 2282960); conditions: HepG2 Attagene cis-factorial SOX reporter, mRNA; actives raise or lower the signal
Outline: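 Endogenous factor activity in human liver HepG2 cells carrying transfected cis-regulated reporter units. RNA taken 24 h post-dose, reverse-transcribed, PCR-amplified and sized by capillary electrophoresis. Gain or loss of signal fitted relative to DMSO.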

[15] = target: Transcription factor Sp1 (Homo sapiens) (UniProt P08047); assay: ATG_Sp1_CIS: Attagene CIS-FACTORIAL HepG2 Assay for human Specificity Protein 1 (Sp1) (AID 2282961); conditions: HepG2 Sp1 cis-reporter transcription, actives raise or lower the signal
Chain of Transcription factor Sp1 (Homo sapiens) (P08047 whole entry, looked up): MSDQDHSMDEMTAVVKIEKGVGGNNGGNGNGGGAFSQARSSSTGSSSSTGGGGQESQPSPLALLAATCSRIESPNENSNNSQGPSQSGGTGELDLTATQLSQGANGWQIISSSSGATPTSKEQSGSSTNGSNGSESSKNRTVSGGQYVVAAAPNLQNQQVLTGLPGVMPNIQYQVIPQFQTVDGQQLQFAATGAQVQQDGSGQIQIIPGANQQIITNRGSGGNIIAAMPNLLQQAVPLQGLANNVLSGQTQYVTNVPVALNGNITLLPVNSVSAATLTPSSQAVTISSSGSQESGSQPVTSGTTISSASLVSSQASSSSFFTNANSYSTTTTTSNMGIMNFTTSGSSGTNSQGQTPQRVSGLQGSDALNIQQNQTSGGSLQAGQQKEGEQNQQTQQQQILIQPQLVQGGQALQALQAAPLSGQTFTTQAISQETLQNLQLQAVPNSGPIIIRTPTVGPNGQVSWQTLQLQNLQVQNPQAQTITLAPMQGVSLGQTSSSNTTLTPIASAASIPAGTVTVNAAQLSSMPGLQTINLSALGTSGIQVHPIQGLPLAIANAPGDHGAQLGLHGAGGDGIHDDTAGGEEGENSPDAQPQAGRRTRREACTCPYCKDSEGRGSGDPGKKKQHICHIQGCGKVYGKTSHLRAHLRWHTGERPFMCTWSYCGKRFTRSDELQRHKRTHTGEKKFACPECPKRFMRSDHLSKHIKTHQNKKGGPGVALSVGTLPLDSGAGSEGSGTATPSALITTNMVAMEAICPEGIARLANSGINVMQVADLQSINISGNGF
Outline: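 Transient MRTU-transfected HepG2, 24 h compound exposure. Total RNA → oligo(dT) RT → PCR of reporter → 6-FAM primer extension → HpaI digest → CE. Endpoint fitted both directions vs DMSO.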

[16] = ATG_SREBP_CIS: Attagene CIS-FACTORIAL HepG2 Assay for human Sterol Regulatory Element Binding (SREBP) (AID 2282962); conditions: HepG2 Attagene cis-factorial SREBP reporter, mRNA; actives raise or lower the signal
Outline: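 HepG2 cells transiently transfected with multiplexed cis-promoter reporter units sensing endogenous transcription factors; reporter mRNA measured 24 h after dosing by RT-PCR, 6-FAM labeling, HpaI digestion and capillary electrophoresis. Bidirectional fit versus DMSO.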

[17] = target: Signal transducer and activator of transcription 3 (Homo sapiens) (UniProt P40763); assay: ATG_STAT3_CIS: Attagene CIS-FACTORIAL HepG2 Assay for human Signal Transducer and Activator of Transcription 3 (STAT3) (AID 2282963); conditions: HepG2, Attagene cis-factorial STAT3 reporter transcription; actives raise or lower the signal
Chain of Signal transducer and activator of transcription 3 (Homo sapiens) (P40763 whole entry, looked up): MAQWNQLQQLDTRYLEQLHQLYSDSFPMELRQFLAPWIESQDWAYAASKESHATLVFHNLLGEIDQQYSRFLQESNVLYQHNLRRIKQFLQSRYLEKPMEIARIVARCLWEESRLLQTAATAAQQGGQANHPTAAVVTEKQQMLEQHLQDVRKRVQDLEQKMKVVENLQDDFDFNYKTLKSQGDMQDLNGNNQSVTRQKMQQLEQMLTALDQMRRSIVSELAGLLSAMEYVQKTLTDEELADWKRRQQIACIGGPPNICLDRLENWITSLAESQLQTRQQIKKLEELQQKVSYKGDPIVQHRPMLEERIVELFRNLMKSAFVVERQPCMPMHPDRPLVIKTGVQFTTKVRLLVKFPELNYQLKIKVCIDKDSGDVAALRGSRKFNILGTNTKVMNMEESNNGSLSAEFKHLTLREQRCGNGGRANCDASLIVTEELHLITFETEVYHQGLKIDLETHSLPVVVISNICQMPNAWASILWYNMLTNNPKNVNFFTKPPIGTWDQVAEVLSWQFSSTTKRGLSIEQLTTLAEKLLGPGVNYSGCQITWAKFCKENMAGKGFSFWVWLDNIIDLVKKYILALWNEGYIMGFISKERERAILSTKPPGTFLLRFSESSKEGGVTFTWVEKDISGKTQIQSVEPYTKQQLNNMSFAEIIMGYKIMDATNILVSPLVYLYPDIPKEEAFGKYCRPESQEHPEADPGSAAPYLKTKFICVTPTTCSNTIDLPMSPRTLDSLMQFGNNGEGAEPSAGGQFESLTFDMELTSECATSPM
Outline: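 HepG2 cells transiently transfected with cis-element-driven multiple reporter transcription units; after 24 h chemical exposure, reporter mRNA measured by RT-PCR, 6-FAM primer-extension labelling, HpaI digestion and capillary electrophoresis. Bidirectional fitting versus DMSO baseline.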

[18] = ATG_TA_CIS: Attagene CIS-FACTORIAL HepG2 Assay for human TA Basal Promoter (AID 2282964); conditions: HepG2 Attagene CIS-factorial TA basal promoter reporter; actives raise or lower the signal
Outline: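 Multiplexed mRNA reporter assay, HepG2, 24 h. Reporter cDNA amplified, 6-FAM primer-extended, HpaI-cut, CE-sized; DMSO = negative control and baseline.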

[19] = ATG_MRE_CIS: Attagene CIS-FACTORIAL HepG2 Assay for human Metal Responsive Element (MRE) (AID 2282954); conditions: HepG2 MRE cis-reporter transcription, Attagene multiplex; actives raise or lower the signal
Outline: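 HepG2 cells transiently transfected with multiple cis-element reporter units measure endogenous MTF1-driven transcription. After 24 h compound exposure, reporter mRNA is quantified by RT-PCR with 6-FAM labelling, HpaI digestion and capillary electrophoresis; bidirectional fits versus DMSO.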

[20] = ATG_PBREM_CIS: Attagene CIS-FACTORIAL HepG2 Assay for human Phenobarbital-responsive Enhancer Module (PBREM) (AID 2282955); conditions: HepG2 PBREM cis-reporter, Attagene multiplexed transcription; actives raise or lower the signal
Outline: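 Endogenous transcription factors in human liver HepG2 cells drive a PBREM cis-element reporter, whose transcript level after 24 h treatment is quantified by RT-PCR with capillary electrophoresis; activity fitted in both directions against DMSO.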

Measured: outcome

COc1nccnc1CC(C)C
not listed: [19] | [20]
inactive: all other assays above

[Cl][Eu]([Cl])[Cl]
not listed: [12] | [13] | [16] | [20]
inactive: all other assays above

CCOc1ccc(NC(N)=O)cc1
not listed: [12] | [13] | [14]
inactive: all other assays above

CCCCCCCCCCCCC
not listed: [9] | [10] | [19] | [20]
inactive: all other assays above
